Reference: PubChem BioAssay (NCI)
This is part of a sample that, as a whole, favours compounds with a hit. Of some 83,000 tested, about 20% had one in any assay.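 A percent growth of 40 corresponds to 60% growth inhibition; 0 means no net growth; -100 means all cells died. Active threshold: below 10.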 Active and inactive are the calls of the source.

Experiments:
Assay in all cases: NCI-60 one-dose screen, 48 h (100 = growth as untreated, 0 = no growth, -100 = all killed)
NCI-H23 lung = conditions: 10 µM unless noted
NCI-H226 lung = conditions: 10 µM unless noted
NCI-H322M lung = conditions: 10 µM unless noted
HOP-62 NSCLC = conditions: 10 µM unless noted
NCI-H460 lung = conditions: 10 µM unless noted
HOP-92 NSCLC = conditions: 10 µM unless noted
NCI-H522 lung = conditions: 10 µM unless noted
A549/ATCC NSCLC = conditions: 10 µM unless noted
COLO 205 colon = conditions: 10 µM unless noted
DU-145 prostate = conditions: 10 µM unless noted
K-562 leukemia = conditions: 10 µM unless noted
MALME-3M melanoma = conditions: 10 µM unless noted
RXF 393 renal = conditions: 10 µM unless noted
SF-268 CNS = conditions: 10 µM unless noted
SF-295 CNS = conditions: 10 µM unless noted
SF-539 CNS = conditions: 10 µM unless noted
UACC-257 melanoma = conditions: 10 µM
M14 melanoma = conditions: 10 µM unless noted
786-0 renal = conditions: 10 µM unless noted
MDA-MB-231 breast = conditions: 10 µM unless noted

Measured: growth

c1ccc2nc(-c3ccc4ccccc4n3)ccc2c1
inactive: NCI-H23 lung 88.5% | NCI-H226 lung 85.9% | NCI-H322M lung 95.8% | HOP-62 NSCLC 82.8% | NCI-H460 lung 103% | HOP-92 NSCLC 83% | NCI-H522 lung 70% | A549/ATCC NSCLC 102% | COLO 205 colon 106% | DU-145 prostate 106% | K-562 leukemia 93.3% | MALME-3M melanoma 83.5% | RXF 393 renal 117% | SF-268 CNS 95.9% | SF-295 CNS 93.5% | SF-539 CNS 88.3% | UACC-257 melanoma 106% | M14 melanoma 90.2%

O=C(Nc1ccccc1)OCC1OCOC(COC(=O)Nc2ccccc2)C1OC(=O)Nc1ccccc1 (centres undefined)
active: NCI-H460 lung 6.23%
inactive: NCI-H23 lung 67.1% | NCI-H226 lung 84% | NCI-H322M lung 49.4% | HOP-62 NSCLC 64.8% | HOP-92 NSCLC 94.9% | NCI-H522 lung 38.2% | A549/ATCC NSCLC 47.9% | 786-0 renal 49.3% | COLO 205 colon 91.6% | DU-145 prostate 43.7% | K-562 leukemia 57.9% | MALME-3M melanoma 72.2% | RXF 393 renal 37% | SF-268 CNS 39.8% | SF-295 CNS 90.5% | SF-539 CNS 72.4% | UACC-257 melanoma 102% | M14 melanoma 16.2%

NC(=S)NN=C1CCCCC1
inactive: NCI-H23 lung 89.5% | NCI-H226 lung 87.5% | NCI-H322M lung 99.3% | HOP-62 NSCLC 91.9% | NCI-H460 lung 97.8% | HOP-92 NSCLC 92.1% | NCI-H522 lung 70.3% | A549/ATCC NSCLC 84.7% | 786-0 renal 106% | COLO 205 colon 93.2% | DU-145 prostate 95.1% | K-562 leukemia 40.1% | MALME-3M melanoma 91.6% | RXF 393 renal 109% | SF-268 CNS 93.5% | SF-295 CNS 92.8% | SF-539 CNS 99.7% | UACC-257 melanoma 73.3% | M14 melanoma 81.2%

CC(=O)OCC1OC(OCC2OC(OC(C)=O)C(OC(C)=O)C(OC(C)=O)C2OC(C)=O)C(OC(C)=O)C(OC(C)=O)C1OC(C)=O (centres undefined)
inactive: NCI-H23 lung 103% | NCI-H226 lung 83.1% | NCI-H322M lung 101% | HOP-62 NSCLC 97.5% | NCI-H460 lung 104% | HOP-92 NSCLC 91.7% | NCI-H522 lung 104% | A549/ATCC NSCLC 94.4% | 786-0 renal 103% | COLO 205 colon 107% | DU-145 prostate 110% | K-562 leukemia 106% | MALME-3M melanoma 108% | RXF 393 renal 71% | SF-268 CNS 105% | SF-295 CNS 99.3% | SF-539 CNS 108% | UACC-257 melanoma 95.8% | M14 melanoma 107%

Cc1ccc(S(=O)(=O)OC2COCOC2C(OS(=O)(=O)c2ccc(C)cc2)C2OCOCC2OS(=O)(=O)c2ccc(C)cc2)cc1 (centres undefined)
inactive: NCI-H23 lung 109% | NCI-H226 lung 95.2% | NCI-H322M lung 96.3% | HOP-62 NSCLC 99.4% | NCI-H460 lung 110% | HOP-92 NSCLC 104% | NCI-H522 lung 98.3% | A549/ATCC NSCLC 93.6% | COLO 205 colon 108% | DU-145 prostate 111% | K-562 leukemia 100% | MALME-3M melanoma 98.1% | RXF 393 renal 114% | SF-268 CNS 106% | SF-295 CNS 104% | SF-539 CNS 98.9% | UACC-257 melanoma 97.2% | M14 melanoma 112%

COc1cc(/C=C2\CCCC3=C2N=C2SC(C)=NN2C3c2cc(OC)c(OC)c(OC)c2)cc(OC)c1OC (centres undefined)
inactive: NCI-H23 lung 23.2% | NCI-H226 lung 27.7% | NCI-H322M lung 28.5% | HOP-92 NSCLC 91.9% | NCI-H522 lung 81% | A549/ATCC NSCLC 39.9% | 786-0 renal 34.5% | COLO 205 colon 19.2% | RXF 393 renal 24.2% | UACC-257 melanoma 49.3% | M14 melanoma 10.6%
active: HOP-62 NSCLC -0.72% | NCI-H460 lung -13.9% | DU-145 prostate 4.69% | K-562 leukemia 6.05% | MDA-MB-231 breast -39.6% | SF-268 CNS 9.86% | SF-295 CNS 5.96% | SF-539 CNS -21.6%

CC(=O)Nc1ccc(S(=O)(=O)N2C(=O)CCC2C(=O)Nc2ccc(Br)cc2)cc1 (centres undefined)
inactive: NCI-H23 lung 21.9% | NCI-H226 lung 50.2% | NCI-H322M lung 31.8% | HOP-62 NSCLC 45.6% | NCI-H460 lung 21.2% | HOP-92 NSCLC 11.8% | A549/ATCC NSCLC 22.3% | 786-0 renal 57.8% | DU-145 prostate 44.2% | MDA-MB-231 breast 34.4% | RXF 393 renal 57.4% | SF-268 CNS 47.6% | SF-295 CNS 13.1% | SF-539 CNS 42.1% | UACC-257 melanoma 30.4% | M14 melanoma 36.9%
active: NCI-H522 lung -7.58% | COLO 205 colon 6.33% | K-562 leukemia 0.475%

CCCC1OC(c2ccc(C(C)C)cc2)OCC1CC (centres undefined)
inactive: NCI-H23 lung 98.8% | NCI-H226 lung 100% | NCI-H322M lung 98% | HOP-62 NSCLC 74% | NCI-H460 lung 123% | HOP-92 NSCLC 101% | NCI-H522 lung 87.2% | A549/ATCC NSCLC 75.8% | COLO 205 colon 99.6% | DU-145 prostate 110% | K-562 leukemia 102% | MALME-3M melanoma 106% | MDA-MB-231 breast 107% | RXF 393 renal 115% | SF-268 CNS 103% | SF-295 CNS 104% | SF-539 CNS 96.3% | M14 melanoma 101%
